Hit rate of the full screen: of about 31,000 sequences, about 1,400 (4.5%) were called active. This is one part of a sample in which actives are shown more often than they occur. Unmarked numbers belong to inactive results.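 Rule for the calls: active = median seed-adjusted z-score above 1 or below -1; inactive = the rest.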
experiment: Novel Modifiers of Survival Motor Neuron (SMN) Protein: Gene Identification via Genome-wide siRNA Screen; conditions: HEK293T SMN2-luciferase reporter, siRNA knockdown, 72 h; actives lie on both sides;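 note: luminescence tracks full-length SMN protein made from the SMN2 reporter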
In short: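 Steps: spot 1 pmol siRNA, add Lipofectamine RNAiMax in serum-free DMEM, seed HEK293T SMN2–luciferase reporter cells; incubate 72 h at 37 °C; add ONE-Glo; normalize luminescence to control siRNA, log10, MAD. Candidates: |MAD| > 1.0.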

| Sequence | median seed-adjusted z-score |
| --- | --- |
| GCAGAACAACGAGCACAGATT against CTSW | -0.342 |
| GCACUCUGAAGAUCGAAUATT against HNRNPL | 1.04 (active) |
| UGACCCAGAUUAUCGCCGATT against POLR2I | -3.27 (active) |
| GAUAAAAGGUUACAAACGATT against HIF1AN | -0.0315 |
| CUCUUUAGCCGCUUCAUUATT against FMNL1 | -0.3 |
| GUAUGGUCGGUUUACAAUATT against YES1 | -0.508 |
| GGAUGAAGGUAGUUACGUUTT against RAVER2 | -0.258 |
| GCAUCGUGGUGUCAAGUCATT against ZBTB12 | 0.0993 |
| GGAGGAUCCCAUUAUACUATT against LPA | -0.321 |
| GCAACGAGUUCAACCUGGATT against RAB11B | -0.857 |
| CAUCAAUGGUCAUAAUGCATT against HNRNPA2B1 | 1.33 (active) |
| CAGAGAAACGAGUCUUUAATT against ST6GALNAC5 | -0.0321 |
| GAUGCCCAGUGUCCUGUUATT against PIF1 | -0.0455 |
| CCACAGUUCCUGUCAUGUUTT against ACMSD | 0 |
| GCCUUGUAAAAAUCAACUUTT against ZNF528 | -0.0746 |
| AGACCACCAAGGUUUCUUUTT against KCNH6 | 0.424 |
| CAUGGAACAUUGUGAGAAATT against RPS6KB1 | 1.4 (active) |
| CGAGUGCACUGCUGCCUAUTT against 5-Sep | -0.0749 |
| CCGUGUACGUGGAUGAUGATT against LPHN1 | -1.03 (active) |
| GGAGAACCAUAGAAAACCATT against RIPK3 | 0.123 |
| AUACUGACUUCAUAGAAAATT against RGS2 | 0.00236 |
| GAAAUCUUCUUGAGUGUAATT against GPR141 | -0.777 |

| Sequence | median seed-adjusted z-score |
| --- | --- |
| CGCAACUCUUUACACCGUATT against SAMHD1 | -1.33 (active) |
| GGAGUUCAUCAAUAUGAAUTT against MLF1 | 0.258 |
| CAACAGCGAUUGGAAUGGATT against UGDH | 0.674 |
| GAAUAUCGGUUGGAUUAUATT against ITGAV | 1.17 (active) |
| GGCCUACGUUUGAAAGACATT against ZNF792 | 0 |
| GGAACACUUUCUCUCUAGATT against NOD2 | 0.129 |
| CAAGAUCUAUGAUAAGGAUTT against GUCA1B | 0 |
| CAAAGGCGAUAACAUCUAUTT against UBE2E1 | 0.888 |
| CGUUUAACGUGGUGCUGUUTT against GPR32 | -1.2 (active) |
| CCCUCACUAUCACGGUUAATT against ATP6V1B2 | 0.24 |
| CAUCGAGGGUCAUACUAUUTT against POLR2A | -3.81 (active) |
| CUAUAAAUGUAAACGAUGUTT against ZNF442 | 1.06 (active) |
| CAGGUCAAGUGUUACCGAUTT against ZCCHC13 | -0.297 |
| CCCUAGAUAUGGACGAUGATT against UTP3 | -1.08 (active) |
| GCCUGUAAGUUAUUAAAGATT against ARL4D | -0.523 |
| CUGCCUACGUGAACUGGAUTT against TPSG1 | 0 |
| CUAUGAUCUCAACCAAAUATT against CD248 | -0.0191 |
| CUGUUGAAAUGUAAAACGATT against VNN1 | 0.549 |
| GGAACACUCAUGACUGUAATT against ZNF426 | 0.2 |
| ACCACCAAAUGAAGAAUAATT against AKR7A3 | 0.455 |
| GCUUAUCUCGGCAAUCAAATT against PAPPA2 | -0.173 |
| CAUCGCCUAUAUGAAAUAUTT against PLA2G10 | 1.07 (active) |

| Sequence | median seed-adjusted z-score |
| --- | --- |
| GUGUCGUCGUAGAAAGAGATT against WEE1 | -4.05 (active) |
| GGAACAAAAGGAUCGAAUATT against CLSTN3 | 0 |
| GCACAAGUGCUGAGCCAGATT against LENG9 | 0.607 |
| GGUAAUGCUUUAUUCCAAATT against ZNF677 | -0.441 |
| GUGUCGUACUCACAUCCAUTT against PTCH2 | -0.191 |
| GCACGAUAUAUAUAGCUAUTT against RIPK2 | 0.176 |
| CAUCUCGACUUAUUGGAAATT against WEE1 | -4.05 (active) |
| GGAAGAUCCUCUACCAGAATT against LATS2 | -0.245 |
| CGGGUAUUGUGGGACUGAATT against USP39 | 0.821 |
| CUUCCACCCGAGUACCUUUTT against HDAC10 | -0.165 |
| CAACUAAUUUCUAAUCGUUTT against ADAD1 | -0.0795 |
| CCUCUCUAGUAAUGCAAGATT against NAT12 | -0.0807 |
| UGAUUGCACGAACAGCAAATT against MED21 | -1.3 (active) |
| GCAGGUACAUCUCGCCUGATT against ENO1 | 0.0766 |
| AGCCGACAGUGGUGCACUATT against PLA2G15 | 0 |
| AUCCUUCCCUGAAUCAUCATT against KLRC2 | -0.472 |
| GAAGAGUGGUACUACCAGATT against BACE2 | 0.0853 |
| GUUCCGAAGUGGUCUCAUUTT against MINPP1 | -0.0107 |
| GGAGAAUGGUUCGACUGUUTT against CKAP5 | -1.87 (active) |
| GAGCAAAUCAAAGAACUAATT against TSC22D1 | 0 |
| GCAAAUCGCUAGCAUCAUUTT against MLL2 | -2.11 (active) |
| GGUGGUAUCUGUUUCCGUATT against PCAF | -0.00665 |

| Sequence | median seed-adjusted z-score |
| --- | --- |
| GGUCUUUAUUCGGAAGCGATT against ZNF525 | 0.134 |
| GCUUUAGAGUUCCAUAUGATT against PIK3CG | 0.576 |
| CAAUAUGAAGGUCGAAUUATT against TPR | -1.03 (active) |
| CUUUUGCCUGUAGCCCAUATT against GCS1 | 0.819 |
| GCUUAUGGUUGAUCAGUUATT against RNF7 | -1.18 (active) |
| GAAUGGUCGUGGAUUCACATT against MAPKAPK5 | 0.489 |
| CCAUAGUAGUGACUACCAUTT against GRIA3 | -0.358 |
| CAACUAGUGGAGAAGAUCATT against FAM63B | 0.111 |
| GGAUCGGGUUUACUCAGAATT against ACTR6 | 0.189 |
| CAAUGGAACUUUAGAUUAUTT against PCDHA11 | 0.582 |
| GGUUGUAGAGUUGAAAGUUTT against UBE2O | 0.125 |
| UCCCAAACCUUCACCAUCATT against THAP8 | -0.872 |
| UCCUAACCUCAGAAACUGATT against CAPS | -1.25 (active) |
| GAGGUUCCCUAAUUUCCAATT against HIF1AN | -0.0315 |
| GUACAGACCUGAGAAUUCUTT against CTSL2 | -1.04 (active) |
| GUGCGAUUCUGGAUGACAATT against EVI1 | 0 |
| GAAUGUCCCUGCUCCACAATT against SNAI1 | 0.0196 |
| GGCCUUUAGUUAUAAAGGATT against TIMM8A | 0.173 |
| GAUCCUAAUAUGAAGUUAUTT against FUBP1 | -1.52 (active) |
| GGUUGCUAUCAAUACCCUUTT against SLC22A18 | -0.654 |
| GAGUCCCAUUUACAGCUAUTT against PFTK2 | -1.16 (active) |
| AGACAAGUAUGUGAGGAAUTT against BTN2A2 | -0.0599 |

| Sequence | median seed-adjusted z-score |
| --- | --- |
| GCCCAUAGAGGGUUCAGAATT against CCNT1 | -0.72 |
| CGAUUCCAGCAGUAGCUCATT against AP3B2 | -2.45 (active) |
| CAACUAUAGUGCUCCCAGUTT against ZFP36L1 | -0.933 |
| GGUCUGAAACUCUACUAUATT against SHPRH | 0.169 |
| CUUCUACAGUGGUCACCUATT against VPS29 | -0.408 |
| CAGUUGCCUAUAUCCUAUATT against TDRKH | -0.434 |
| GGAUGAUGUGAACUACAAATT against PTDSS1 | -0.76 |
| AGUUCAUCGAUGACAUGGATT against COL6A2 | 0.0119 |
| GGAACUUACUACAACUCCATT against TMPRSS6 | 1.29 (active) |
| GGAUGGAACUUUACCCUCATT against MKL2 | -0.863 |
| GCCUCUUGCUAGGCAUAGCTT against CLDN15 | 0.973 |
| GGACCUACACUUUUCUCUUTT against FAM53B | -0.00535 |
| GGCGUACGGUGAGAACAUUTT against ATP1B1 | 0.971 |
| GAAUGUGACAAUACAUUUATT against ZNF431 | 0.00537 |
| GCUGCAUUGUGGGUGAUGATT against PTGIR | -0.0806 |
| ACAGGAUUCCAGAAAUGGATT against REG1A | 0.596 |
| CAUCCCUUGUAAUUCACAATT against ZNF702 | 0.204 |
| CCUAUGGACUGAACAGGGATT against ZDHHC3 | 0.229 |
| CCAGAUCAGUCCUAGCUUATT against GLIS3 | -0.00906 |
| CCAUGUGAGUGUAAGCAGUTT against ZNF490 | 0.00954 |
| GAGAGACUCAAGAACGUGATT against ARCN1 | -1.25 (active) |
